Experimental findings from PubChem BioAssay AID1259343 (VanderVen Lab, College of Veterinary Medicine, Cornell …, 2017) are described below.

Out of some 6,200 compounds screened, about 2,900 (47%) were called active. The set was probably picked from earlier hits. Some of the results follow. Unmarked numbers belong to inactive results. Rule as the data show it: active = inhibition above about 50%; inactive = the rest.

This experiment can be described thus: Mycobacterium tuberculosis growth inhibition, primary screen (AID 1259343). The note with it: inhibition: at 10 µM, active compounds read high; outcome: 10 uM.
For orientation: inhibition means the drop in the measured response relative to a control, in per cent. Turning to `CN(C)c1ccc(Nc2nc(-c3cccs3)cs2)cc1`, the inhibition is 18.8%.
For the compound `C(=Cc1ccccc1)CSc1nnc(-c2c[nH]c3ccccc23)o1`, the inhibition was 19.9%.
As for `Cc1ccc(O)c(C(=O)N(C)Cc2ccccc2C(F)(F)F)c1`, the figure is 14.5%; as for `CCOC(=O)c1ccc(NC(=O)N2CCc3nc(Cc4ccccc4OC)nc(N4CCOCC4)c3C2)cc1`, 61.8% (active); as for `FC(F)Oc1ccc(-c2csc(=Nc3cccnc3)n2CC2CCCO2)cc1` (configuration not stated), 38.5%.
As for `COc1ccc(OCCCOc2ccc([N+](=O)[O-])cc2Cl)cc1`, the figure is 37.7%.
As for `N#Cc1ccc(OCCn2nccc2-c2ccncc2)cc1`, the figure is 61.2% (active); as for `O=c1ccc(-c2cccc(Br)c2)nn1Cc1ccccc1`, 22.6%; as for `COc1ccc(CC(N)c2csc(Nc3cccc(OC)n3)n2)cc1` (configuration not stated), 85.1% (active).
As for `c1ccc2c(OCCCCCn3ccnc3)cccc2c1`, the inhibition was 100% (active).
In the case of `CC(C)c1cc(=O)[nH]c(-n2nc(-c3cccs3)cc2NC(=O)c2ccc(Br)o2)n1` it was 99.9% (active); in that of `CC(=NNS(=O)(=O)c1ccc(Br)cc1)c1ccc(Cl)s1`, 29.9%.
As for `O=C(CC1CCCC1)Nc1ccc(S(=O)(=O)C(F)F)cc1`, the inhibition is 11.8%.
As for `CC(C)c1cc(=O)[nH]c(-n2nc(-c3cccs3)cc2N)n1`, the figure is 1.53%; as for `CCc1ccc(C(O)c2ncc(-c3cccc(C)c3)[nH]2)cc1` (configuration not stated), 56.7% (active); as for `Cc1ccc(C(=O)C(C#N)C(=O)C2CCCC(C(F)(F)F)C2)s1` (configuration not stated), 101% (active).
In the case of `Cc1cc(NS(=O)(=O)c2cc(Cl)ccc2Cl)no1` it was 43.7%; in that of `Cc1cc(=O)[nH]c(-n2nc(C)cc2NC(=O)C23CC4CC(CC(C4)C2)C3)n1`, 99.3% (active); in that of `CC1CCN(S(=O)(=O)NCc2cc(-c3ccccc3)on2)CC1`, 20.4%.
As for `Cc1nn(C(=O)C(C)N2C(=O)c3ccccc3C2=O)c(C)c1Br` (configuration not stated), the figure is 14.3%; as for `CC1CCN(S(=O)(=O)N2CC=C(c3c[nH]c4ccccc34)CC2)CC1`, 29.2%.
As to `CCOc1ccc(OCCCOc2ccccc2OC)cc1`, the inhibition was 9.51%.
In the case of `O=C1CCCC2=C1C(c1cccs1)n1ncnc1N2` (configuration not stated) it was -18.9%; in that of `O=C(Cc1cc(-c2cc3ccccc3o2)on1)N1CCCc2ccccc21`, 66.9% (active); in that of `Nc1cc(Cl)ccc1Oc1ccc(Cl)cc1`, -29.7%.
In the case of `O=C(CCl)N1CCN(Cc2c(F)cccc2Cl)CC1` it was 66.2% (active); in that of `O=C(Nc1ncccc1OCC1CCCCC1)c1cscn1`, 55.5% (active); in that of `COc1cccc(-c2ccccc2NC(=O)C2CCN(Cc3cnc(C)nc3)CC2)c1`, 33%.
As for `CCCc1cc(=O)[nH]c(-n2nc(C)cc2NC(=O)CCc2ccc(OC)cc2)n1`, the figure is 101% (active).
For `CCc1ccc(NCC(=O)Nc2ccc(I)cc2C)cc1`, the inhibition was 53.6% (active).
With `O=C(C=Cc1cccs1)NC12CC3CC(CC(C3)C1)C2`, the inhibition result is “inactive”.
Turning to `Oc1ccc(CC2COCC(Cc3ccc(O)cc3)C2)cc1` (configuration not stated), the inhibition is 62.4% (active).
As to `Clc1ccc(-c2noc(CN3CCN(c4ncnc5ccccc45)CC3)n2)cc1`, the inhibition is 71.1% (active).
With `Cc1ccc(-c2c(C)nn3c(NCc4cccnc4)cc(C)nc23)cc1`, the inhibition was 30.6%.
As for `O=c1ccc(-c2ccccc2)nn1Cc1cccc(Cl)c1`, the figure is 92.4% (active).
As for `CCOC(=O)c1nn(-c2ccc(C)cc2)c(=O)c2c(N)scc12`, the figure is 60.8% (active).
In the case of `O=C1C(=Cc2ccc(OC(F)F)cc2OC(F)F)Oc2cc(O)ccc21` it was 56.9% (active).
Turning to `CC(=NNc1ncnc2sc(C)c(C)c12)c1ccc(Cl)s1`, the inhibition is 47.1%.
Regarding `CCCCOc1ccc(C(=O)Nc2cc(C)nn2-c2nc(C)cc(=O)[nH]2)cc1`, the inhibition was 101% (active).
As for `Cc1cc(C)c(C)c(S(=O)(=O)Nc2ccc(F)cc2)c1C`, the figure is 31.6%; as for `O=C(O)c1cc(-c2cccc(F)c2)n2nc(-c3ccccc3)cc2n1`, 34.3%; as for `COc1ccc(C(N)=S)cc1`, 68.6% (active).
For the compound `COc1ccc(CC(=O)N2CCC(c3nc(-c4ccc(C(F)(F)F)cc4)no3)CC2)cc1`, the inhibition was 76.9% (active).
In the case of `CNc1snc(C)c1C(=O)NCc1ccc2c(c1)CCC2`, the inhibition is 39.8%.
As for `O=C1N(c2ccccc2)C(c2ccco2)C1(F)F` (configuration not stated), the figure is 40.3%; as for `NC(CC1CCCC1)c1ccc(Oc2ccccc2)cc1` (configuration not stated), 79.5% (active); as for `Cc1ccc(C(O)c2ncc(-c3ccc(Cl)cc3)[nH]2)cc1` (configuration not stated), 36.3%.
Turning to `COc1ccc2c(c1)OCc1c-2oc2cc(OC)ccc12`, the inhibition was 81.8% (active).
As to `O=C(NCCc1ccc2c(c1)OCCO2)C12CC3CC(CC(C3)C1)C2`, the inhibition was 45.1%.
As for `C=CCOc1ccc(S(=O)(=O)c2ccc(O)cc2)cc1`, the inhibition was 24.3%.
Take `O=S(=O)(Nc1ccc(C(F)(F)F)cc1)c1cccc(Cl)c1`: the inhibition is 22.9%.
Take `Clc1ccc2nc(SCc3nnc(C4CCC4)o3)[nH]c2c1`: the inhibition is 16.7%.
As for `CCNC(=O)Cc1csc(SCc2ccc(C)cc2)n1`, the figure is 72.3% (active).
For `O=[N+]([O-])c1cnc2ccc3ccccc3c2c1`, the inhibition was 96.6% (active).
In the case of `Cc1nc(SCC(=O)N(C)Cc2ccsc2)c(C(N)=O)c(C)c1C` it was -7.74%.
As for `O=C(CCl)Nc1ccc(N2CCCCCC2)cc1`, the inhibition is 21.1%.
As to `Cc1cc(CSc2nnc(-c3ccc(C(C)(C)C)cc3)o2)no1`, the inhibition is 85.8% (active).
With `c1cc2c(cc1Oc1nc(CN3CCOCC3)nc3sc4c(c13)CCC4)CCC2`, the inhibition is 22.2%.
In the case of `C=C1/C(=N\OC(=O)Nc2ccc(C)cc2)CC2CC1C2(C)C` (configuration not stated), the inhibition was 86.8% (active).
In the case of `CCN1CC(=Cc2cc(C)n(C3CC3)c2C)C(=O)C(=Cc2cc(C)n(C3CC3)c2C)C1` it was 30.3%; in that of `NC(=O)C1CCN(C(=O)CCc2ccsc2)CC1`, 90.9% (active); in that of `CC(C)Cn1c(CN(C)Cc2ncc[nH]2)nc2ccccc21`, 29.8%.
For `CCCc1cc(=O)[nH]c(-n2nc(C)cc2NC(=O)Cc2cccc3ccccc23)n1`, the inhibition is 100% (active).
In the case of `COc1cccc(-c2noc(CSc3ncnc4sccc34)n2)c1` it was 98.8% (active).
In the case of `CC1=NN(C(=O)c2ccccc2)C(C)(NN(C)c2ccccc2)C1` (configuration not stated) it was 75.7% (active).
Turning to `C=CCSc1nnc2c3ccccc3n(CC=C)c2n1`, the inhibition was 28.1%.
As for `CC(C)c1cc(C(=O)NC2CCN(c3cccc(F)c3)CC2)n[nH]1`, the figure is 41.4%; as for `Cc1ccc(-c2cc(C(F)F)nc(S(C)(=O)=O)n2)cc1`, 90.4% (active).
In the case of `COCCCn1c(-c2ccccc2)nc2oc3cc(OC)ccc3c(=O)c2c1=O` it was -18.5%; in that of `O=C(NCC1CCCC1)c1csc(Br)c1`, 95.4% (active); in that of `CCCCc1ccc(-c2csc(NC(=O)OC)c2C(N)=O)cc1`, 2.76%.
In the case of `O=C(Nc1ccc(N2CCC(NCCC3=CCCCC3)CC2)cc1)c1ccc2c(c1)OCO2` it was 47%.
Take `O=C(NCCc1ccccc1)c1c(O)nc2sccn2c1=O`: the inhibition was 1.99%.
As for `C=CCNC(=O)Cn1c(-n2nc(C)cc2C)nc2c(c1=O)CCCC2`, the figure is 98% (active); as for `Cc1ccc(NC(=O)c2ncoc2C(C)C)cc1Br`, 40.1%.
In the case of `O=c1nc(SCc2cccc(C(F)(F)F)c2)nc2ccccn12` it was -26.8%; in that of `O=C(Nc1cccc(-c2cccc(Cl)c2)c1)C1CCN(Cc2ccncc2)CC1`, 92.8% (active).
In the case of `c1ccc2c(c1)CCC(=NNc1nc3ccccc3s1)C2` it was 48.5%; in that of `CCN(CC)c1ccc(/C=C2\SC(=S)N(Cc3ccccc3)C2=O)c(O)c1`, -15.2%; in that of `O=C(Nc1cccc(-c2cccc(Cl)c2)c1)C1CCN(C(=O)C2CCOC2)CC1` (configuration not stated), 71% (active).
With `Cc1cc(S(=O)(=O)Nc2cccc(Br)c2)ccc1Br`, the inhibition is 39.6%.
As for `CC1CCN(Cc2ncc(-c3ccccc3)o2)C2CCCCC12` (configuration not stated), the figure is 72.5% (active); as for `CC(=O)/C(=N/Nc1ccccc1[N+](=O)[O-])Oc1ccc(Br)cc1`, -28.4%.
In the case of `O=C(/C=C/C(=O)Oc1ccccc1C(=O)O)Oc1ccccc1C(=O)O` it was 26.7%.
Turning to `COc1cc(NC(=O)C(C)Oc2ccc(F)c(F)c2)cc(OC)c1` (configuration not stated), the inhibition was 34.5%.
As for `O=C(NNC(=O)C1C2C=CC(C2)C1C(=O)O)c1ccc(OC2CCCC2)cc1` (configuration not stated), the figure is 97.7% (active).
In the case of `CCOC(=O)N1CCN(C(=O)c2cc(COc3ccc(C)c(C)c3)on2)CC1` it was 74.9% (active).
In the case of `O=c1c(C=NCc2ccco2)c(NCc2ccco2)nc2ccccn12`, the inhibition was 88.3% (active).
As to `CN=c1scc(-c2ccccc2F)n1N=Cc1ccccc1`, the inhibition is -1.69%.
In the case of `O=c1cc(-c2ccc(F)cc2)[nH]n1-c1nc2ccccc2[nH]1` it was 75.6% (active); in that of `CCCCCCCCc1nnc(N)s1`, 89.3% (active).
In the case of `CC(C)(C)C1CCC(=NNc2ccc([N+](=O)[O-])cc2)CC1` (configuration not stated) it was -18.8%; in that of `O=C(Nc1ccc(Oc2ccccc2)nc1)C1CCN(C(=O)c2ccco2)CC1`, 90.5% (active).
Take `CCN(CC(=O)Nc1c(Cl)cccc1Cl)C(=O)CCn1c(=O)oc2cc(Cl)ccc21`: the inhibition was -5.97%.
On to `O=c1[nH]c2ccccc2n1CCCSc1nnc(COc2ccccc2Cl)o1`, for which the inhibition was 42.5%.
In the case of `O=C(c1ccccc1)C1CCCN(Cc2nc(COc3ccccc3)no2)C1` (configuration not stated) it was “inactive”; in that of `Clc1ccc2nc(Cl)c3nnnn3c2c1`, 102% (active); in that of `CCCC1CCC(c2ccc(C#N)c(=O)[nH]2)CC1` (configuration not stated), 89.8% (active).
In the case of `COc1ccc(N=C(c2cc([N+](=O)[O-])cc([N+](=O)[O-])c2)n2ccnc2)cc1` it was 92.1% (active).
As for `FC(F)Oc1ccc(-c2n[nH]c(=S)n2N=Cc2ccc3c(c2)OCCO3)cc1`, the figure is 85.8% (active); as for `O=C1/C(=C\c2ccc(Cl)cc2)COc2ccccc21`, 93.1% (active).
For the compound `C=CCn1cnnc1SCC(=O)Nc1ccc(Br)c(C)c1`, the inhibition is 101% (active).
